Screening results from PubChem BioAssay.
Only some compounds are listed: those with a hit (about 4.2% of all), similar ones and a draw of the others.
NLRP3 yeast inh: blocks the NALP3 inflammasome reconstituted in yeast; Yeast reconstituted NLRP3/ASC/caspase-1, beta-gal luminescence, 24 h; inhibition, % at 10 µM; 330,000 tested, 0.39% active;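 active means inhibition of 50% or more; inactive means inhibition below 50%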
tim23-1 inh: inhibits growth of tim23-1 mutant yeast; S. cerevisiae tim23-1 growth, BacTiter-Glo luminescence, 24 h; 330,000 tested, 1.3% active; AID 463212; inhibition, % at 20 µM;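 active means growth inhibition of the mutant yeast at or above 50%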;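 further: temperature-sensitive mutant grown at 25 °C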
tim10-1 inh: growth inhibitors of tim10-1 mutant yeast | S. cerevisiae tim10-1 ts strain growth, BacTiter-Glo, 24 h | inhibition, % at 20 µM | 330,000 tested, 2.2% active;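 active means inhibition of at least 40%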;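 further: mutant grown at 25 °C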
PfHsp90 set2: reduces growth (ATP signal) of yeast expressing P. falciparum Hsp90 | S. cerevisiae expressing PfHsp90, BacTiter-Glo ATP, 48 h; yeast lacking PDR1 and PDR3 efflux regulators | 310,000 tested, 0.32% active | inhibition, % at 9.4 µM;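 active means every replicate shows inhibition above about 80%, whatever the replicate mean, limit read from the data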
TIM10 inh: inhibits growth of TIM10 yeast strain; S. cerevisiae TIM10 strain growth, BacTiter-Glo luminescence, 24 h; inhibition, % at 10 µM; 330,000 tested, 1.4% active;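 active means inhibition of 40% or more at the single tested concentration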;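 further: wild-type TIM10 isogenic control strain grown at permissive 25 °C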
NALP1 inh: blocks the NALP1 inflammasome reconstituted in yeast; S. cerevisiae NALP1/ASC/caspase-1 growth, X-gal OD620, 72 h; inhibition, % at 10 µM; 280,000 tested, 0.61% active; AID 2071; in the data active means inhibition mostly above about 24%, no sharp cut-off; inactive means mostly below about 32%
tim10-1 conf: confirmation of tim10-1 mutant yeast growth inhibitors. shares compounds with tim10-1 inh. S. cerevisiae tim10-1 ts strain growth, BacTiter-Glo, 24 h. inhibition, % at 20 µM. 7,400 tested, 56% active. AID 463213;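 active means inhibition of yeast growth at or above a set limit in either of two repeat tests at 20 µM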;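 further: tim10-1 mutant grown at permissive 25 °C to find synthetic lethal compounds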
TIM10 conf: TIM10 yeast growth inhibition, confirmed | shares compounds with TIM10 inh | S. cerevisiae tim10 strain growth, BacTiter-Glo luminescence, 24 h | inhibition, % at 10 µM | 4,600 tested, 63% active | AID 463215;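 active means inhibition of yeast growth at or above a set limit in either of two replicates at 10 µM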; further: this counterscreen used the strain with wild-type TIM10
tim23-1 conf: tim23-1 yeast growth inhibition, confirmed; inhibition, % at 20 µM; S. cerevisiae tim23-1 growth, BacTiter-Glo luminescence, 24 h; shares compounds with tim23-1 inh; 4,400 tested, 83% active;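 active means inhibition above about 39% in either of two replicate wells at 20 µM, limit read from the data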;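 further: temperature-sensitive tim23-1 mutant grown at 25 °C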
Numbers stand for hits; n = inactive; x = not tested or not shown.

SMILES	NLRP3 yeast inh	tim23-1 inh	tim10-1 inh	PfHsp90 set2	TIM10 inh	NALP1 inh	tim10-1 conf	TIM10 conf	tim23-1 conf
O=C(Cn1nc2n(c1=O)-c1ccccc1SC2)N/N=C/c1cccnc1	n	n	n	n	n	n	x	x	x
COc1ccc(-c2sc3cc4c(cc3c2-c2ccc(OCCN3CCCCC3)cc2)OCO4)cc1	x	n	n	n	n	x	x	x	x
Cc1ccc(-n2nc(C)c(NS(=O)(=O)c3ccccc3)c2C)cc1C	n	n	n	n	n	n	x	x	x
O=C(COc1ccc(Cl)cc1Cl)Nc1ccccn1	n	58	47	n	n	n	49	x	47
CCOC(=O)C1=C(CSc2nc(CC)c(C)cc2C#N)OC(N)=C(C#N)C1c1ccc(OC)cc1 (centres undefined)	n	54	41	x	n	n	n	x	61
COc1ccc(/C=C/C(=O)c2cc(Cl)ccc2O)c(OC)c1	n	n	n	n	n	n	x	x	x
COc1ccc(NC(=O)NNC(=O)c2ccc3ccccc3c2)cc1OC	n	n	n	n	n	n	x	x	x
O=C(COc1cccc(NC(=O)c2cccs2)c1)c1ccc(F)cc1	n	53	46	n	62	n	40	n	76
Cc1ccc(C)c(NC(=S)NNC(=O)c2csc(C)c2C)c1	n	n	n	n	n	n	x	x	x
O=C(Nc1ccc(OC(F)F)c(Cl)c1)c1cccc(OC(F)F)c1	n	71	71	n	63	n	63	59	76
CCOC(=O)N1CCN(c2ncnc3scc(-c4ccc(Cl)cc4)c23)CC1	n	57	46	n	n	n	40	x	44
Cc1ccc2c(c1)C(=O)C(=O)N2CC1COc2ccccc2O1 (centres undefined)	n	65	41	n	n	n	n	x	78
NS(=O)(=O)c1cccc(NC(=O)CSc2nnc(-c3ccccc3F)n2C2CC2)c1	n	n	n	n	n	n	x	x	x
COc1ccc(C(=O)c2coc3c2C(=O)C(=O)c2ccccc2-3)cc1	n	85	94	n	94	n	93	97	93
COc1ccc(Cl)cc1NC(=O)CCN1C(=O)C2C3C=CC(C4CC34)C2C1=O (centres undefined)	n	n	n	n	n	n	x	x	x
COc1ccc(/C=N/NC(=O)C(=O)/C=C2\NC3(CCCC3)Cc3ccccc32)cc1	n	54	42	n	n	n	31	x	n
O=C(CN1CCN(S(=O)(=O)c2ccc(F)cc2)CC1)Nc1ccc(Cl)cn1	n	n	n	n	n	n	x	x	x
Oc1ccc(Cl)cc1/C=N/c1nccs1	n	55	45	n	n	n	44	x	n
COc1ccc2c(c1)CCC/C2=N/OC(=O)c1ccccc1OC	n	n	n	n	n	n	x	x	x
COc1cccc(CSc2nc3ccccc3cc2C=O)c1	n	71	49	n	46	n	44	53	78
CC(C)(C)c1ccc(C(=O)NC(=S)N2CCCCCC2)cc1	n	n	n	n	n	n	x	x	x
Cc1ccccc1CC(=O)c1ccc(O)c(C)c1O	n	61	49	n	n	n	46	x	66
O=C(/C=C/c1ccccn1)c1cc(Br)ccc1O	n	78	70	104	72	n	62	68	75
CCCCOC(=O)n1c(=O)oc2cc(S(=O)(=O)N3CCCCC3)ccc21	n	52	40	n	43	n	39	n	55
CCSc1nnc(NC(=O)c2cccc(OCc3c(C)noc3C)c2)s1	n	n	n	x	n	n	n	x	x
SMILES	NLRP3 yeast inh	tim23-1 inh	tim10-1 inh	PfHsp90 set2	TIM10 inh	NALP1 inh	tim10-1 conf	TIM10 conf	tim23-1 conf
COc1ccccc1-c1cc(C(=O)N/N=C/c2ccc(C)s2)c2ccccc2n1	n	61	42	n	n	n	n	x	65
Cc1ccc2c(c1)N=C(c1ccccc1)CC(C(Cl)Cl)=N2	n	74	60	n	60	n	48	56	67
N/C(=N\OC(=O)c1ccc([N+](=O)[O-])cc1Cl)c1ccccn1	n	59	53	n	42	n	45	52	65
COCCNc1ccc(S(=O)(=O)N2CCCC2)cn1	n	n	n	n	n	n	x	x	x
OCC(O)/C=N/Nc1nc(Nc2ccccc2)nc(Nc2ccccc2)n1 (centres undefined)	n	54	50	n	46	n	n	45	48
O=C(CN1C(=O)CSc2ccc(S(=O)(=O)N3CCOCC3)cc21)NCc1ccc(Cl)cc1	n	n	n	n	n	n	x	x	x
CCc1ccccc1NCC(=O)Nc1ccc(Cl)c(C(F)(F)F)c1	n	52	68	n	48	x	54	n	57
O=C(c1sc2ccccc2c1Cl)N1CCN(c2ccc(F)cc2)CC1	n	n	n	n	n	n	x	x	x
NC(=O)CC(NC(=O)Cc1ccc(Br)cc1)c1ccc(NCc2ccc(F)cc2)c([N+](=O)[O-])c1 (centres undefined)	n	n	n	n	n	x	x	x	x
COc1cc(OC)c(C(=O)/C=C/c2ccccc2)c(O)c1O	n	58	51	n	n	n	32	x	63
CC(C)n1cc(/C=N/Nc2ccc(Cl)c(C(=O)O)c2)c2ccccc21	n	n	n	n	n	n	x	x	x
CC1(c2ccc(Cl)cc2Cl)NC(=O)N(CC(=O)Nc2ccc3[nH]c(=O)[nH]c3c2)C1=O (centres undefined)	n	n	n	x	n	x	x	x	x
CCOC(=O)c1ccc(NC(=O)CCC2COc3ccccc3O2)cc1 (centres undefined)	n	53	41	x	n	n	36	x	48
CCCCNC(=O)c1c(CSc2ccccc2)noc1C(=O)NCc1ccccc1	n	n	n	n	n	n	x	x	x
CCOC(=O)c1cnc2ccc(OC)cc2c1NCc1ccccc1	n	n	n	n	n	n	x	x	x
CCOc1ccc(S(=O)(=O)NCCC(=O)NCc2ccc(OC)c(OC)c2)cc1	n	n	n	n	n	x	x	x	x
CC(=O)C1C(=O)C=C(c2cccs2)CC1c1ccccc1 (centres undefined)	n	n	n	n	n	n	x	x	x
CCOc1ccc(C(=O)/C=C/c2cn(CN3CCN(C)CC3)c3ccccc23)cc1	n	68	40	n	n	n	n	x	51
O=C(Nc1ncc(Cc2cccc(Cl)c2)s1)c1cccs1	n	67	43	n	67	n	38	n	55
Cc1[nH]n(-c2ccccc2)c(=O)c1C(C[N+](=O)[O-])c1ccccc1Cl (centres undefined)	n	74	61	n	44	n	59	56	75
Cc1ccc(C(=O)/C=C/c2ccc3ncccc3c2)cc1	n	69	53	n	52	n	52	50	47
CCN(CC)C(=O)CN1CCC(c2nc3cc(C)c(C)cc3[nH]2)CC1	n	n	n	n	n	n	x	x	x
COc1ccc(CC(=O)NNC(=S)Nc2ccccc2)cc1Cl	n	n	n	x	n	n	x	x	x
O=C(/C=C1\NC2(CCCC2)Cc2ccccc21)C(=O)N/N=C/c1ccc(O)c(O)c1	n	n	n	n	n	n	x	x	x
